# Rows were chosen to be rich in hits. Some 3.6% of all compounds tested hit in one or more screens of this group.
# TRHR agonist – agonists of human TRH receptor. TRHR cells, calcium flux fluo-8, FDSS agonist mode. activation, % at 2 µM. 0.18% of 360,000 active
#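 Agonist-mode FDSS calcium read (Ex 480/Em 530, 1 s cycles) in 1536-well TRHR cells with fluo-8 dye, after 10-cycle baseline and 23 nL compound addition; TRH at EC20 (10 nM final) added afterwards for the enhancer phase.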
# LDHA block – inhibitors of human lactate dehydrogenase A; P00338; AID 1347041; purified LDHA, NADH/diaphorase-resazurin fluorescence; stronger effect = lower value; 0.15% of 480,000 active; activity change, % (values are at about 110 or 230 µM); in the data active = activity change below about -30%
#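 LDH5 2 nM; NADH 0.06 mM, pyruvate 0.2 mM; 200 mM Tris pH 7.4, EDTA, Tween-20; 5 min RT. Detection: diaphorase 0.133 mg/mL + resazurin 37 µM, fluorescence ex540/em590 at 0 and 20 min; normalized to enzyme-free and DMSO wells.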
# D1 antagonist – blocks dopamine activation of the human D1 receptor | P21728 | HEK293 TREx D1 cells, calcium flux, dopamine EC80; stronger effect = lower value | activity change, negative = inhibition, % at 10 µM | 3.2% of 360,000 active; in the data active = activity change below about -30%
# Target sequence (P21728 whole entry, looked up): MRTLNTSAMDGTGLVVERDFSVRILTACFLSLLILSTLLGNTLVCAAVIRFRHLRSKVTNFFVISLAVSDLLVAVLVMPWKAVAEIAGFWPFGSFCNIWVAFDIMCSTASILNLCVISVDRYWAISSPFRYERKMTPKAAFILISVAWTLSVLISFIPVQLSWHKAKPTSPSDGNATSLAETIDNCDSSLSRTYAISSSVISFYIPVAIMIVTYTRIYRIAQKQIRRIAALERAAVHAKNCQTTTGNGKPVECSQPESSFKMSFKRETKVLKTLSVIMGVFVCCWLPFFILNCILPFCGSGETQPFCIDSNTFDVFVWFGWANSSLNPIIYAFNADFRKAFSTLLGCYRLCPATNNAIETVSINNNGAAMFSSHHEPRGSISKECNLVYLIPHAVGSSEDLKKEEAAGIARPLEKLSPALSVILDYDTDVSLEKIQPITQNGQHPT
#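 HEK293 T-REx cells expressing inducible, force-coupled D1 receptor; no-wash Ca dye, 30–90 min RT. Cmpd → 180 s read at 1 Hz → EC80 DA → 180 s read.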
# D1 ag – agonists of human D1 dopamine receptor; AID 504660; 1% of 360,000 active; HEK293 T-REx D1 cells, calcium flux, agonist mode; activation, % at 2 µM
#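 Inducible HEK293 T-REx D1 cells, force-coupled to calcium signalling, were plated at 4000 cells/well with tetracycline and held overnight at 30 C. After no-wash calcium dye loading, compound-evoked calcium rise over 180 s flagged agonists.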
# D1 potentiator – human D1 dopamine receptor positive modulation; P21728; HEK293 TREx D1 cells, calcium flux, dopamine EC20 potentiation; potentiation, % at 10 µM; 0.036% of 360,000 active; AID 504651; in the data active = potentiation above about 30%
# TRHR PAM – TRH receptor (human) allosteric enhancement. TRHR cells, fluo-8 calcium fluorescence, EC20 TRH enhancement. AID 493056. 0.66% of 360,000 active. enhancement, % at 2 µM. P34981; in the data active = enhancement above about 30%
#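 TRHR-expressing cells loaded with fluo-8 calcium dye were read kinetically (ex 480/em 530) during compound addition, then stimulated with an EC20 of TRH (10 nM final). Enhancement of the Gq-mediated intracellular calcium response was scored.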
# Numbers stand for hits; i = inactive; nt = no result given. Cut-off read from the data, not from the text of the source, unless noted: active = activation above about 30%; inactive = the rest.
SMILES,TRHR agonist,LDHA block,D1 antagonist,D1 ag,D1 potentiator,TRHR PAM
COc1cc(C(=O)Nc2ncccc2C)cc(Cl)c1OC,nt,i,nt,nt,nt,nt
NC(=O)c1nsc(C(=O)N(c2ccccc2F)C(C(=O)NCc2ccc(F)cc2)c2ccc(O)cc2)c1N (stereo unspecified),i,i,i,i,i,30
O=C(NCCCNC(=O)c1cc2ccccc2[nH]1)c1cccc(F)c1,nt,i,nt,nt,nt,nt
Cc1ccsc1/C=C/C(=O)O,i,i,i,i,i,i
Cc1ccc2c(Cl)c(C(=O)NCc3ccco3)sc2c1,nt,i,nt,nt,nt,nt
CN(C)S(=O)(=O)Oc1ccc(C(=O)Nc2cccc(C(F)(F)F)c2)cc1,i,i,i,i,i,i
Cc1ccc(OCC(=O)Nc2ccc([N+](=O)[O-])cc2)cc1,i,i,-38.5,i,i,i
O=C(CSc1c2c(nc3ccc(Cl)cc13)CCCC2)NCc1cccs1,nt,i,nt,nt,nt,nt
CNC(=O)c1ccccc1NC(=O)C1CC(=O)N(C(C)C)C1 (stereo unspecified),i,i,i,i,i,37
O=C(NC1CCN(Cc2ccc(Cl)cc2Cl)CC1)c1ccccc1,i,i,-76,i,i,i
OCc1cc(Br)ccc1OCc1nc2ccccc2s1,i,i,i,i,i,i
Cn1c(C(=O)NCc2ccccc2F)cc2cc(S(=O)(=O)N3CCCCC3)ccc21,i,i,i,i,i,i
Cc1ccc(NS(=O)(=O)c2cccc(C(=O)NCC(c3ccco3)N3CCCC3)c2)cc1 (stereo unspecified),i,i,i,44,nt,i
CSc1nc(SCC(=O)NCc2ccco2)c2c3c(sc2n1)CN(C)CC3,nt,i,nt,nt,nt,nt
O=C(Cn1c(-c2cccs2)cc2ccccc21)NCCCN1CCN(c2ccccc2F)CC1,i,i,-62,i,i,i
O=C(COC(=O)CSc1nnc(-c2ccc(Cl)cc2)o1)NCc1ccc2c(c1)OCO2,i,i,-36,i,i,i
CN(C)/C=C1\C=C2C(=O)c3ccccc3N2C1=O,249,i,-62,335,i,31
CCCN(CCC)CC(O)Cn1cc(/C=C/C(=O)c2ccc(C)cc2)c2ccccc21 (stereo unspecified),i,i,-42,133,i,i
Cc1c(Cl)cccc1-n1ncc(C(=O)NC2CCCC2)c1C1CCN(C(=O)OC(C)(C)C)CC1,i,i,-80,i,i,i
Cc1ccc(S(=O)(=O)N2CCN(C(=O)CN(Cc3ccco3)Cc3ccco3)CC2)cc1C,nt,i,nt,nt,nt,nt
Cc1ccc(NC(=O)Cc2ccc3c(c2)CCCC3)cc1C,i,i,-31,i,i,i
COc1ccccc1NC(=O)CSc1nc(N2CCCC2)c2c(c1C#N)CCCC2,nt,i,nt,nt,nt,nt
CCc1c(C)sc(NC(=O)C(F)(F)C(F)(F)C(F)(F)C(F)(F)F)c1C#N,nt,i,nt,nt,nt,nt
CCOC(=O)c1cc2c(C)n(-c3ccc(OCC)cc3)c(C)c2ccc1=O,i,i,i,i,i,i
CCOC(=O)CN1C(=O)C2Cc3ccccc3CN2C1=S (stereo unspecified),i,-31,i,i,i,i
SMILES,TRHR agonist,LDHA block,D1 antagonist,D1 ag,D1 potentiator,TRHR PAM
O=C(C1CCC(=O)N(C2CC2)C1)N1CCC(Oc2cccc(F)c2)CC1 (stereo unspecified),i,i,-37,i,i,i
O=C(NCCc1c[nH]c2ccccc12)C12CC3CC(CC(C3)C1)C2,nt,i,nt,nt,nt,nt
CC(NC(=O)C1CCCC1)c1ccc(C(F)(F)F)cc1 (stereo unspecified),nt,i,nt,nt,nt,nt
CSc1ccc(/C=C/C(=O)OCC(=O)N2CCN(S(=O)(=O)c3ccc(C)cc3C)CC2)cc1,i,i,-33,i,i,i
COc1cc(NC(=O)CSc2ccc3c(c2)OCCO3)cc(OC)c1OC,i,i,-36,i,i,i
CCCCNC(=O)COC(=O)c1c(C)c(CC)nc2ccccc12,nt,i,nt,nt,nt,nt
Cc1ccccc1Nc1sc(C(=O)c2ccccc2)c(N)c1S(C)(=O)=O,i,i,i,i,i,i
COc1ccc(NC(=O)CC(=O)Nc2ccc(OC)cc2OC)c(OC)c1,i,i,-89,i,i,i
Cc1ccc(C)c(Cn2c(N3CCN(CC(C)C)CC3)nc3c2c(=O)[nH]c(=O)n3C)c1,nt,i,nt,nt,nt,nt
CN(C)S(=O)(=O)c1cccc(NC(=O)COC(=O)c2ccc3ccccc3n2)c1,nt,i,nt,nt,nt,nt
Cc1cccnc1N(C(=O)Nc1cccc(Cl)c1)C1=NCC(C)(C)S1,i,i,-31,i,i,i
O=C(CCn1c(=O)oc2ccccc21)Nc1ccc2c(c1)OCCO2,i,i,-38,i,i,i
COc1ccc(C(=O)Oc2ccc(/C=N/O)cc2)cc1,i,i,-35,i,i,i
O=[N+]([O-])c1cccc(S(=O)(=O)c2ccc(NCCO)c([N+](=O)[O-])c2)c1,i,i,-43.5,i,i,i
OC(CNCc1ccc(-c2ccccc2)cc1)c1ccccc1 (stereo unspecified),i,i,i,56,i,i
Cc1occc1C(=O)/C(C#N)=C/c1ccc(O)c(Br)c1,i,i,i,45,nt,i
CC(Cc1cccs1)N(Cc1ccc(Cl)cc1)C(=O)C1CC1 (stereo unspecified),nt,i,nt,nt,nt,nt
Cc1ccc(N2CCN(S(=O)(=O)c3ccc4c(c3)oc(=O)n4C)CC2C)cc1 (stereo unspecified),i,i,i,i,i,i
CC(=O)Nc1ccc(S(=O)(=O)NNC(=O)COc2ccc(C(C)(C)C)cc2)cc1,i,i,i,i,i,i
COc1ccc(C(=O)/C=C/c2ccc(OCC#N)c(OC)c2)cc1OC,nt,i,nt,nt,nt,nt
COc1ccc(CCNC(=O)CCCCn2c(=O)c3ccccc3n(Cc3ccc(Cl)cc3)c2=O)cc1OC,i,i,-52.7,i,i,i
OCCNCC(O)CN1c2ccccc2Sc2ccccc21 (stereo unspecified),i,i,-31,i,i,i
Cn1c(=O)[nH]c(=O)c2c1nc(N1CCN(Cc3cccc(Cl)c3)CC1)n2CCCc1ccccc1,nt,i,nt,nt,nt,nt
O=C(c1cc(S(=O)(=O)NC2CC2)c(Cl)cc1Cl)N1CCN(c2ccccc2O)CC1,nt,i,nt,nt,nt,nt
COc1ccccc1CNC(=O)C1CCN(C(=O)N(C)C)CC1,i,i,-38.1,i,i,i
CC(=O)c1sc2nc(-c3cccs3)ccc2c1N,i,i,i,i,i,i
CN(CC(=O)Nc1ccc(F)cc1)Cc1nc2ccccc2c(=O)[nH]1,nt,i,nt,nt,nt,nt

# Source: PubChem BioAssay
